Bioassay records as filed in PubChem BioAssay.
PI5P4Ka inh – qHTS for Inhibitors of phosphatidylinositol 5-phosphate 4-kinase (PI5P4K). PI5P4Kalpha enzyme, ADP-Glo luminescence, 60 min; active compounds read low. max response, %. hit rate 1.2% among 330,000; active = max response of -50% or lower; inconclusive = between -30% and -50%; inactive = -30% or higher; note: value at the top dose of about 77 µM
Target sequence (P48426 whole entry, looked up): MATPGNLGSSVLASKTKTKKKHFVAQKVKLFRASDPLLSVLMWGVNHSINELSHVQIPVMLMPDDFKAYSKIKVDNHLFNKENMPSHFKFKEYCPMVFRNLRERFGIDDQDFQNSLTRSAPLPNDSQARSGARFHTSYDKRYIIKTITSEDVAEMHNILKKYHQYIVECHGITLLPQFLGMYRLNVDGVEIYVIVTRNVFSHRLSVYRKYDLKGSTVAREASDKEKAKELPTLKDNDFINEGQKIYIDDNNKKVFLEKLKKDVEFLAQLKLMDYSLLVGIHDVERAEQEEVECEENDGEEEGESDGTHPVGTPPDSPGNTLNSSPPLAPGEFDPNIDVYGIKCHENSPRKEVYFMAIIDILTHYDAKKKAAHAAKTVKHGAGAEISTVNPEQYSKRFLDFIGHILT
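Enzyme plus substrate dispensed, test compounds pinned in, then ATP (5 microM final) added. After 60 min at RT, ADP-Glo reagent 1 for 45 min and reagent 2 for 30 min preceded luminescence imaging.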
G9a inh – qHTS Assay for Inhibitors of Histone Lysine Methyltransferase G9a; Potency, µM (doses to about 102 µM), usual class: inhibitors; G9a H3K9 monomethylation, AlphaScreen, 2 h; hit rate 8.8% among 350,000; note: nearly all actives have a fitted effect of over 75% in size
Target sequence (Q96KQ7 913-1193 limits assumed): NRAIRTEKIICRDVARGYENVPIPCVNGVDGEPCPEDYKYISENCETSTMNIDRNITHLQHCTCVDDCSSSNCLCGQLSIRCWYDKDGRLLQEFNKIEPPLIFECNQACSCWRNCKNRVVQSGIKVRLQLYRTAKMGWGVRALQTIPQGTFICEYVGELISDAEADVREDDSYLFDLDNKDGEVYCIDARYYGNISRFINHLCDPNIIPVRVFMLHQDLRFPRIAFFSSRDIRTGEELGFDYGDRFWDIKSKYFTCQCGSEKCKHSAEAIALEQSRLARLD
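G9a (20 nM) preincubated 15 min RT with compounds, then 500 nM biotinylated H3K9 peptide and 20 uM SAM added; 2 h RT reaction. Monomethyl-H3K9 product detected by AlphaScreen with anti-H3K9me1 antibody, streptavidin donor and anti-rabbit IgG acceptor beads.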
HP1b chromo inh – HTS for Inhibitors of HP1-beta Chromodomain Interactions with Methylated Histone Tails. Potency, µM (series often up to 114 µM), actives largely listed as inhibitors. AlphaScreen HP1-beta / biotin-H3K9me3 peptide binding. Chromobox protein homolog 1 (Homo sapiens), P83916. AID 540317, 2011. hit rate 0.56% among 390,000; note: nearly all actives have a fitted effect of over 70% in size
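AlphaScreen: HP1-beta (50 nM) preformed 30 min with biotin-H3(1-18)K9me3 peptide (50 nM) in PBS pH 7.4, 0.01% Tween-20. Compound added for 30 min at RT, then streptavidin donor/nickel chelate acceptor beads (10 ug/mL) for 30 min.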
BAZ2B inh – qHTS Assay for Inhibitors of BAZ2B | Potency, µM (titrated, usually from 114 µM), usual class: inhibitors | AlphaScreen BAZ2B-H3K14Ac peptide displacement | AID 504333, 2011 | hit rate 4.4% among 360,000 | Bromodomain adjacent to zinc finger domain protein 2B (Homo sapiens), Q9UIF8; note: nearly all actives have a fitted effect of over 60% in size
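In this displacement format the biotinylated H3(5-23) peptide acetylated at Lys14 serves as ligand at 50 nM, with BAZ2B at 50 nM in PBS pH 7.4 containing 0.01% Tween-20. Donor and acceptor beads are 10 ug/mL final.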
JMJD2A Tudor inh – qHTS Assay for Inhibitors of JMJD2A-Tudor Domain; Lysine-specific demethylase 4A (Homo sapiens), O75164; AlphaScreen JMJD2A-Tudor / H3K4me3 peptide binding; Potency, µM (doses to about 114 µM), hits mostly inhibitors; hit rate 4.4% among 390,000; note: nearly all actives have a fitted effect of over 50% in size
PLK1 PBD block – qHTS for Inhibitors of PLK1-PDB (polo-like kinase 1 - polo-box domain): Primary Screen. Serine/threonine-protein kinase PLK1 (Homo sapiens), P53350. Plk1 PBD binding of FITC phosphopeptide, fluorescence polarization. Potency, µM, most hits filed as inhibitors. hit rate 2.8% among 360,000; note: series mostly up to about 57 µM; nearly all actives have a fitted effect of over 65% in size
Of the large screens only hits and unclear results are named; the others gave an inactive call; ! = not confirmed by another sample. Compounds with a hit are over-represented: about 12% of the library has one in this group of screens. Unless noted, calls come from the whole dose curve; as a rule, active = well fitted curve in the direction sought with a large enough effect; inconclusive = small, poorly fitted or top-dose-only effect, or another doubt; inactive = no such curve, though single readings can be large; an effect the other way counts as inactive or inconclusive.

CCc1ccc(OCC(=O)Nc2ncn[nH]2)c(Br)c1	BAZ2B inh 89.1µM (no result: PI5P4Ka inh, PLK1 PBD block)
NC(=O)c1c(NC(=S)Nc2ccc(F)cc2)sc2c1CCCC2	G9a inh 22.4µM, PLK1 PBD block inconclusive
COC(=O)COc1ccc(S(=O)(=O)Nc2ccc3c(c2)OCCO3)cc1C	none
CN(C)C(=O)c1cnc(Sc2ncc(C(F)(F)F)cc2Cl)n1C	G9a inh 56µM
O=C(O)/C=C/C(=O)Nc1ccc(NC(=O)c2ccccc2)c(Cl)c1	G9a inh 50µM
C=C1CCC[C@]2(C)C[C@H]3OC(=O)C(CNC(C)CCCC(C)C)[C@H]3CC12 (stereo partly drawn)	none
N#Cc1ccc(CN2CCN(C(=O)CN3C(=O)NC4(CCCC4)C3=O)CC2)cc1	none
CCc1cccc(NC(=O)Cn2c(=O)n(CCc3ccc(OC)c(OC)c3)c(=O)c3ccccc32)c1	none (no result: PI5P4Ka inh, PLK1 PBD block)
O=[N+]([O-])c1ccc(/C([O-])=C(/C(=S)Nc2ccccc2F)[n+]2ccccc2)cc1	G9a inh 50µM
CCCN(Cc1cc2cc(C)ccc2[nH]c1=O)C(=O)c1ccccn1	PI5P4Ka inh inconclusive, PLK1 PBD block 19µM
Cc1ccc(S(=O)(=O)NCC(c2ccco2)N2CCc3ccccc32)cc1 (stereo not drawn)	G9a inh 40µM, BAZ2B inh inconclusive, JMJD2A Tudor inh inconclusive
Cc1cc(C)cc(NC(=O)Cn2nnc(C(=O)NCc3ccccc3Cl)c2N)c1	G9a inh 1.1µM
O=C(NCCCN1CCCC1=O)c1cccc(S(=O)(=O)N2CCN(c3ccc(F)cc3)CC2)c1	none
Nn1c(CSc2ccccn2)nc2ccccc2c1=O	G9a inh 39.8µM
CCC(C)NC(=O)c1cn(CC)c2cc(N3CCN(C(=O)c4ccco4)CC3)c(F)cc2c1=O (stereo not drawn)	none (no result: G9a inh)
Clc1ccc(-n2ncc3c(NCCCn4ccnc4)ncnc32)cc1	G9a inh 25µM
COC(=O)c1cc(C(=O)OCC(=O)c2ccc3c(c2)NC(=O)CO3)cc([N+](=O)[O-])c1	G9a inh 50µM
COc1ccc(C(=O)N2CCC2(C)C(=O)NC(C)C)c(OC)c1 (stereo not drawn)	none (no result: G9a inh, HP1b chromo inh, BAZ2B inh, JMJD2A Tudor inh)
COc1ncc2nc(-c3ccccc3)c(=O)n(CCc3ccccc3)c2n1	none (no result: PI5P4Ka inh, HP1b chromo inh, BAZ2B inh, JMJD2A Tudor inh, PLK1 PBD block)
CN(Cc1nccs1)c1ncnc2ccc(-c3ccc4c(c3)OCO4)cc12	JMJD2A Tudor inh 79µM (no result: PI5P4Ka inh, G9a inh, HP1b chromo inh, BAZ2B inh, PLK1 PBD block)
O=c1[nH]ccc2c(O)cccc12	G9a inh 25µM! (no result: BAZ2B inh)
Cc1ccc(NC(=O)c2cc(-c3ccco3)on2)cc1	none (no result: PI5P4Ka inh)
COc1ccc(/C=N/N=C2/CC(C)(C)Cc3n[nH]c(=O)cc32)cc1	G9a inh 35.5µM
CC(Oc1ccc(F)cc1)C(=O)Nc1cc(Cl)ccc1-n1cncn1 (stereo not drawn)	none
CC1CCC(C(=O)c2c(O)c3ccccc3oc2=O)CC1 (stereo not drawn)	G9a inh 50.1µM
Cc1ccc(NC(=O)C(=O)NCC(c2ccc3c(c2)OCO3)N2CCN(C)CC2)c(C)c1 (stereo not drawn)	none (no result: PI5P4Ka inh, PLK1 PBD block)
CCN1CCN(S(=O)(=O)c2ccc(OC)cc2)CC1	none
CCCn1cc(S(=O)(=O)c2ccccc2)c(=O)c2cc(CC)ccc21	none
Cc1ccccc1C(=O)N1CCC(C(=O)Nc2ccccc2N2CCCC2)CC1	G9a inh 50µM
COCCn1c(=O)c(-c2ccc(Cl)cc2)nc2cncnc21	none (no result: PI5P4Ka inh, HP1b chromo inh, BAZ2B inh, JMJD2A Tudor inh, PLK1 PBD block)
O=C(/C=C\c1ccccc1)Nc1ccc(NC(=O)c2ccco2)cc1	PI5P4Ka inh inconclusive, HP1b chromo inh inconclusive, JMJD2A Tudor inh 10µM, PLK1 PBD block 3.36µM
CC(C)(C)c1ccc(NNC(=O)C2CCC2)cc1	G9a inh 14µM
O=S1(=O)CC(N2CCN(CC3CC3)CC2)CN1CCc1ccccc1 (stereo not drawn)	none (no result: G9a inh, HP1b chromo inh, BAZ2B inh, JMJD2A Tudor inh)
Cc1ccccc1Cn1cc(CCC(=O)NCc2cccc(Br)c2)c2ccccc21	BAZ2B inh inconclusive (no result: PI5P4Ka inh, PLK1 PBD block)
CCc1cc2c(cc3c(=O)n(CC(=O)NC(C)c4ccccc4)ncn32)s1 (stereo not drawn)	JMJD2A Tudor inh 100µM (no result: PI5P4Ka inh, PLK1 PBD block)
O=C(CCN=C1NS(=O)(=O)c2ccccc21)NCc1ccccc1F	none (no result: G9a inh, BAZ2B inh)
Cc1ccc2[nH]c(C(=O)Nc3ccccc3)cc2c1	none (no result: PI5P4Ka inh, PLK1 PBD block)
Cc1cc(C)c(OCCN2CCCC2)c(Cl)c1	G9a inh 45µM
Cc1cc2c(c(=O)o1)C(c1ccc([N+](=O)[O-])o1)C(C#N)=C(N)O2 (stereo not drawn)	G9a inh inconclusive, BAZ2B inh inconclusive
O=c1c2ccccc2c(-c2n[nH]c(=S)o2)nn1Cc1ccccc1	PI5P4Ka inh -86, G9a inh 4µM, JMJD2A Tudor inh inconclusive, PLK1 PBD block inconclusive
CCOC(=O)CCn1nc(C)c2c(C)n(-c3ccccc3)nc2c1=O	none (no result: PI5P4Ka inh, PLK1 PBD block)
CCOC(=O)C1=C(CBr)NC(=O)NC1C (stereo not drawn)	G9a inh 28.2µM, BAZ2B inh 50.1µM, JMJD2A Tudor inh inconclusive
CN(c1ccccc1)S(=O)(=O)c1ccc(NC(=O)c2nc(S(C)(=O)=O)ncc2Cl)cc1	G9a inh 11µM, JMJD2A Tudor inh inconclusive, PLK1 PBD block 17µM
CCC(C)N(C(=O)CSc1nc2ccc(OC)cc2[nH]1)C1CCS(=O)(=O)C1 (stereo not drawn)	G9a inh 40µM
CCOC(=O)c1cc(OC(=O)c2ccccc2F)n(-c2ccccc2)n1	none (no result: PI5P4Ka inh, PLK1 PBD block)
